Measurements as given in PubChem BioAssay (NCI).
This is part of a sample that, as a whole, favours compounds with a hit. Of some 83,000 tested, about 20% had one in any assay.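 Activity criterion: percent growth below 10, measured after cells in 96-well plates were exposed to a single compound concentration for 48 hours.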 Active and inactive are the calls of the source.

tested on: HL-60(TB) leukemia; test: NCI-60 one-dose screen, 48 h (100 = growth as untreated, 0 = no growth, -100 = all killed); conditions: 10 µM unless noted

| SMILES | growth |
| --- | --- |
| O=C(c1ccc(Cl)cc1)C1[C@H](c2ccc(Cl)cc2)[C@@H](c2ccccc2)NC12C(=O)Nc1ccccc12 (stereo not given in full) | 49.3% (inactive) |
| CC[C@H](C)[C@H]1NC(=O)[C@@H]([C@H](O)C(C)C)NC(=O)[C@@H](C)N(C)C(=O)[C@H](C)N(C)C(=O)[C@H](CC(C)C)NC(=O)[C@H](CC(C)C)N(C)C(=O)[C@H](C)N(C)C1=O | -19.4% (active) |
| O=S(=O)(NCCNc1nccc(-n2cnc3ccccc32)n1)c1ccc(C(F)(F)F)cc1 | 73.8% (inactive) |
| CC(C)(C)OC(=O)Nc1ccc(-c2cccc(Oc3ccc4nnc(Cl)n4n3)c2)cc1 | 64% (inactive) |
| CC(Nc1c(C#N)cnc2ccc(-c3cncc(O)c3)cc12)c1ccccc1 (stereo not given) | 3.91% (active) |
